The experiment in a line: MRP1 drug-resistance reversers in H69AR cells – cell-based, doxorubicin co-treatment, pilot screen (AID 601). To be noted: H69AR cells, CellTiter-Glo, 72 h; compound alone cytotoxicity; at 10 µM. For orientation: ATP-based viability assays read luminescence as a measure of living cells.
Take `CC1(C)Cc2cccc(OCC(=O)O)c2O1`: the viability (in general, a read-out of living cells in per cent, often relative to untreated cells) was 95.4%. The same measure for `CCn1cc(C(=O)O)c(=O)c2cc(F)c(N3CCN(C(=O)Nc4ccccc4)CC3)cc21`: 79.5%; for `[O-][n+]1c2ccc3nonc3c2nn1-c1ccccc1Cl`: 95.1%. Next, `Cc1oc(-c2ccccc2Cl)nc1CSCC(=O)N1CCCC1`: 99.5%; `CC(NC(=O)Cc1cccs1)c1ccc2c(c1)OCO2` (centres undefined): 99.9%. As to `O=C(NCc1ccco1)c1csc(Nc2ccccc2Cl)n1`, the viability worked out at 78.2%.

For `O=C(Nc1ccc2c(c1)OCO2)C1CCCN1C(=O)Nc1ccccc1F` (centres undefined), the viability stood at 96.2%.

As for `COCCNC(=O)CC(NS(=O)(=O)c1ccc(NC(C)=O)cc1)C(C)C` (centres undefined), the viability came out at 95.1%. Next, `Cc1ccc(S(=O)(=O)NCCN2CCOCC2)cc1C`: 86.1%; `Cc1n[nH]c(C)c1S(=O)(=O)N1CCN(c2ccccn2)CC1`: 103%. Take `COCCNC(=O)CN(C)S(=O)(=O)c1ccc2c(c1)OCCO2`: the viability is 100%. Next, `Cc1cc(C(F)F)n2nc(C(=O)Nc3ccc(S(=O)(=O)N4CCCCCC4)cc3)nc2n1`: 83.3%; `O=C(O)C1C2C=CC(O2)C1C(=O)NCc1ccc(Cl)cc1` (centres undefined): 104%; `Cc1ccc(NC2c3ncccc3C(=O)N2C2CCCCC2)cc1C` (centres undefined): 92.7%. Next, `C=CCOc1ccc(C2C(C(=O)c3ccco3)=C(O)C(=O)N2Cc2cccnc2)cc1` (centres undefined): 90.9%; `COCCNC(=O)C(c1ccncc1)N(C(=O)Cn1nnc2ccccc21)c1ccc(OC)cc1` (centres undefined): 104%; `CCOc1ccc(NC(=O)CSc2nnc(Cc3cccn3C)n2-c2ccc(OC)cc2)cc1`: 90.6%. Next, `CCOC(=O)N1CCC(O)(c2cc(C)c(C)cc2C)CC1`: 99.4%; `Clc1cccc(Nc2c3c(nc4ncnn24)CCC3)c1`: 83.8%.
